High-throughput results as filed in PubChem BioAssay.
TDP1 cell noCPT: qHTS for Inhibitors of human tyrosyl-DNA phosphodiesterase 1 (TDP1): qHTS in cells in absence of CPT; DT40 Tdp1-/- hTDP1 cells, no CPT, ATP luminescence, 48 h; Potency, µM (highest dose often 46.2 µM), without a hit: at the highest dose activity change, negative = growth inhibition, usual class: inhibitors; 15% of 420,000 active; further: potency means the concentration at half of the fitted maximal effect; nearly all actives have a fitted effect of over 55% in size
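Stably hTDP1-transfected Tdp1-null chicken DT40 cells were treated with library compounds minus camptothecin and grown for at least 48 hr at 37 °C, after which cellular ATP was quantified by luminescence.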
HT1080 IDH1KD tx: qHTS for induction of synthetic lethality in tumor cells producing 2HG: qHTS for the HT-1080-IDH1KD cell line | HT-1080 IDH1 knockdown viability, ATP luminescence, 48 h | 2% of 360,000 active | Potency, µM (highest dose often 46.1 µM), inactives show at the highest dose activity, negative = toxicity, most hits filed as cytotoxic | AID 686971, 2013;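 further: potency means the concentration at half of the fitted maximal effect; 0% = DMSO wells and -100% = cell-free medium wells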
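In this qHTS, HT-1080 cells depleted of IDH1 are exposed for 48 h at 37 °C to compound titrations. Toxicity is scored from CellTiter-Glo luminescence, with DMSO as full viability and medium alone as none.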
IL-1B inflam inh: qHTS for Inhibitors of Inflammasome Signaling: IL-1-beta AlphaLISA Primary Screen; activity change, % at 57.5 µM; 4.7% of 360,000 active; THP-1 LPS/ATP IL-1B secretion, AlphaLISA, 16 h; stronger effect = lower value; AID 743279, 2014; in the data active means activity change below about -50%; inconclusive means mostly about -30% to -49%
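Secreted IL-1B measured by AlphaLISA bead assay after 16 h compound exposure of THP-1 cells; compounds (final up to 57.5 uM) added 1 h before LPS (250 ng/mL) and ATP (1.25 mM) stimulation; lower signal means less secretion.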
HT1080-NT tox: qHTS for induction of synthetic lethality in tumor cells producing 2HG: qHTS for the HT-1080-NT fibrosarcoma cell line | HT-1080-NT fibrosarcoma viability, CellTiter-Glo ATP luminescence, 48 h | Potency, µM (top dose mostly 46.1 µM), without a hit: top-dose activity, negative = less viability, hits mostly cytotoxic | 1.6% of 360,000 active;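 further: NT is the 2HG producing partner of a matched IDH1 knockdown line; potency means the concentration at half of the fitted maximal effect; 0% = DMSO-treated cells and -100% = media-only wells without cells; nearly all actives have a fitted effect of over 55% in size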
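Viability by CellTiter-Glo luminescence after 48 h compound exposure at 37C of HT-1080-NT cells (750/well, RPMI, 5% FBS). % activity scaled between DMSO wells and medium-only wells, then curve-fitted and categorized by curve class.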
TDP1 cell CPT: qHTS for Inhibitors of human tyrosyl-DNA phosphodiesterase 1 (TDP1): qHTS in cells in presence of CPT | AID 686979, 2013 | Potency, µM (titrated, usually from 46.2 µM), for inactives: at the highest dose activity change, negative = growth inhibition, hits mostly inhibitors | chicken DT40 Tdp1-/-;hTDP1 cells + 20 nM CPT, ATP luminescence, 48 h | 12% of 420,000 active; further: potency means the concentration at half of the fitted maximal effect; nearly all actives have a fitted effect of over 55% in size
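Chicken DT40 Tdp1-/- cells stably complemented with human TDP1 were seeded at 400 cells/well in medium containing 20 nM camptothecin, exposed to pin-transferred compounds, and grown at 37 °C for at least 48 hr. Viability was read as ATP luminescence.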
* hit, by the source's call; ? = inconclusive; / = no result shown; [ ] = remark or other dose. Compounds with a hit are over-represented: about 19% of the library has one in this group of screens. Unless noted, the call rests on the fitted dose curve; in most records, active means well fitted curve in the direction sought with a large enough effect; inconclusive means small, poorly fitted or top-dose-only effect, or another doubt; inactive means no such curve, though single readings can be large; an effect the other way counts as inactive or inconclusive. Unless noted, on the % scale 0 is the no-effect control and ±100 the full control effect.

SMILES | TDP1 cell noCPT | HT1080 IDH1KD tx | IL-1B inflam inh | HT1080-NT tox | TDP1 cell CPT
COC(=O)CCC/C=C1/SCC(NC(=O)c2ccccc2)C1=O (stereo unspecified) | 16µM* | -4% | 3 | -3% | 26µM*
Cc1nn(-c2ccccc2)c2c1C1(C(=O)N3c4c(cccc41)C(C)CC3(C)C)C(C#N)=C(N)O2 (stereo unspecified) | ? | ? | -26 | ? | ?
CC(NC(=O)COC(=O)c1cc(NS(=O)(=O)c2ccc(Cl)c([N+](=O)[O-])c2)ccc1O)C1CC2CCC1C2 (stereo unspecified) | ? | ? | -107* | ? | ?
Cc1cc2c(=O)n(C)c(SCC(=O)NCC3CCCO3)nc2s1 (stereo unspecified) | -1% | 1% | 16 | 2% | 6%
CCCCCC(=O)N1CCCC(c2nc(-c3ccc(OC)cc3)no2)C1 (stereo unspecified) | 23µM* | -8% | ? | 2% | ?
NC(=S)N/N=C/c1c[nH]c2ccc(OCc3ccccc3)cc12 | ? | -21% | -14 | -13% | ?
CCOc1ccc2[nH]c(=O)c(CN(Cc3cccs3)C(CC)c3nnnn3C(C)(C)CC)cc2c1 (stereo unspecified) | 18µM* | ? | ? | ? | 21µM*
COc1ccc(CNS(=O)(=O)c2cc(-c3cc(C)no3)ccc2C)cc1OC | -21% | -6% | -4 | -2% | -26%
Cc1cc(C)c2nc(N3CCC(C(=O)NCCCN4CCCCC4)CC3)sc2c1 | ? | 18µM* | -25 | 23µM* | ?
COc1cccc(NC(=O)CCN2C(=O)c3ccccc3Sc3ncccc32)c1 | 7% | 4% | 13 | 0% | -19%
CCCCNC(=O)Nc1nc2ccccc2s1 | ? | 19% | -78* | 1% | ?
COc1ccc(S(=O)(=O)N2CCCCC2c2cc(C(=O)Nc3ccc(OC)cc3C)no2)cc1 (stereo unspecified) | 18µM* | 1% | 9 | -2% | 16µM*
CC1=C(C(=O)OC2CCCCC2)C(c2ccccc2)NC(=O)N1 (stereo unspecified) | ? | -22% | -12 | -20% | ?
COc1cc(C(=O)OCC(=O)c2cc(C)n(C)c2C)cc(OC)c1OC | 16µM* | ? | 33 | ? | 26µM*
Cc1ccc(Oc2nnc(-c3cccs3)c3ccccc23)cc1C | ? | ? | -23 | ? | 18µM*
COc1ccccc1-c1csc(C(C)(NC(C)=O)c2ccccc2)n1 (stereo unspecified) | ? | 3% | 0 | ? | 16µM*
CCn1c(=O)n(-c2ccc(C)c(F)c2)c(=O)c2sc3ccccc3c21 | ? | / | / | / | -28%
Cc1nc(-c2ccc(F)cc2)c(CC(=O)NCC(=O)Nc2ccc(F)c(F)c2)s1 | ? | 7% | -6 | 1% | ?
CCn1c(=O)c([N+](=O)[O-])c(NCCN(C)C)c2ccccc21 | 12% | -1% | -20 | 8% | 39%
CCCCOc1cccc(C(=O)NNC(=S)NC2CCCCC2)c1 | 16µM* | -13% | 3 | -10% | ?
COc1ccc(S(=O)(=O)N2CCCCC2c2cc(C(=O)Nc3ccccc3)no2)cc1 (stereo unspecified) | -25% | 4% | 0 | ? | -18%
CCN1CCN(c2ncc3c(n2)CCN(Cc2sccc2C)C3)CC1 | 23µM* | / | / | / | ?
Cc1ccc(NC(=O)CN(C)C(=O)CSc2ccccc2F)cc1 | -16% | -2% | -1 | 3% | 1%
COc1cc(NC(=O)Cc2ccc(OC)c(S(=O)(=O)N3CCOCC3)c2)c(OC)cc1Cl | ? | -3% | 19 | -2% | ?
CCn1cc(C(=O)N2CCCc3ccccc32)c2cc(OC)c(OC)cc2c1=O | ? | 7% | 10 | -4% | -26%
SMILES | TDP1 cell noCPT | HT1080 IDH1KD tx | IL-1B inflam inh | HT1080-NT tox | TDP1 cell CPT
CCOC(=O)c1cnc2c(OC)cccc2c1N1CCN(c2ccc(OC)cc2)CC1 | 16µM* | 2% | -19 | -1% | ?
COc1ccc(NC(=O)C2CCN(C(=O)[C@@H]3Cc4ccccc4CN3C(=O)OC(C)(C)C)CC2)cc1 | 10% | 14% | -9 | 5% | 6%
O=C(N[C@H]1CCC(=O)N(CCSc2ccc(Br)cc2)CC1)OCc1ccccc1 | 16µM* | ? | -22 | ? | 15µM*
CCc1nnc(NC(=O)c2c(-c3ccccc3)noc2C)s1 | -7% | 8% | 5 | 7% | -22%
CCCS(=O)(=O)N1CCN(S(=O)(=O)c2ccc(F)cc2)CC1 | -1% | 12% | 6 | 17% | 5%
COc1ccc(NC(=O)c2cc(-c3cc(C)cc(F)c3)n[nH]2)cc1OC | ? | ? | ? | -16% | 26µM*
O=C(N/N=C/c1ccc(OC(F)F)cc1)c1cc[n+]([O-])cc1 | -1% | 1% | 7 | 0% | 8%
CN1CCCN(c2ncnc3scc(-c4ccc(F)cc4)c23)CC1 | ? | -1% | -7 | 3% | -21%
COC(=O)c1ccc(NC(=O)Nc2ccc(F)cc2F)cc1 | 6.5µM* | -2% | -53* | 3% | 8.2µM*
Cc1nc(NC(=O)C2CC3CCCC(C2)C3=O)sc1C (stereo unspecified) | 4% | -9% | 24 | -5% | 4%
Cc1ccc(SC[C@H](C)CN2CCC(NC(=O)OCc3ccccc3)CCC2=O)cc1 (stereo partly specified) | ? | ? | -2 | ? | ?
COc1ccc(CNc2cc([N+](=O)[O-])ccc2OC)cc1 | -17% | 1%[9.24 µM] | -23 | -18% | -19%
CS(=O)(=O)N(CCc1ccccc1)CC(=O)NCc1cccnc1 | ? | 4% | -3 | 11% | 8%
Cc1ccccc1NC(=O)C1CCCN1/C=C/C(=O)C(F)(F)F (stereo unspecified) | -2% | 13% | 10 | -4% | -4%
CCOc1ccc(-c2c(=O)n(O)c3ccccc3[n+]2[O-])cc1 | 13µM* | 2% | -1 | -2% | ?
CC(C)CC(N)c1csc(Nc2cc(Oc3ccccc3)ncn2)n1 (stereo unspecified) | 21µM* | -24% | 0 | 21µM* | 23µM*
COc1ccc(Cn2ccnc2SCC(=O)NCc2ccccc2)cc1 | ? | / | / | / | 16µM*
Cc1cccc(CNC(=O)C2CCC(=O)N(Cc3ccccc3F)C2)n1 (stereo unspecified) | -9% | -7% | -7 | 0% | -14%
Cc1cc(/C=N/NC(N)=S)c(C)n1-c1ccc(Br)cc1 | 8.2µM* | ? | 1 | ? | 2.9µM*
S=C(NCCCN1CCOCC1)NN=C1c2ccccc2-c2ccccc21 | 5.8µM* | ? | -14 | -24% | 5.8µM*
CCOc1ccc(CN2CCc3nc(Nc4ccc(OC)cc4OC)ncc3C2)cc1 | ? | / | / | / | 21µM*
